We go through five compounds from PubChem BioAssay.

Calls of active or inactive are those of the source.

Test [1] deals with Albumin (Bos taurus) (UniProt P02769). Nature of the test: compounds binding labelled BSA control protein – biochemical, small-molecule microarray, Alexa647 label, 635/667 nm fluorescence, artefact control for SMM control protein annotation, profiling panel (AID 1118).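 Also: score merges 667 nm emission intensity and signal-to-noise per printed compound spot.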 The note with it: BSA-A647 binding, fluorescence 635 nm, higher = more signal.
Sequence of Albumin (Bos taurus) (P02769 whole entry, looked up): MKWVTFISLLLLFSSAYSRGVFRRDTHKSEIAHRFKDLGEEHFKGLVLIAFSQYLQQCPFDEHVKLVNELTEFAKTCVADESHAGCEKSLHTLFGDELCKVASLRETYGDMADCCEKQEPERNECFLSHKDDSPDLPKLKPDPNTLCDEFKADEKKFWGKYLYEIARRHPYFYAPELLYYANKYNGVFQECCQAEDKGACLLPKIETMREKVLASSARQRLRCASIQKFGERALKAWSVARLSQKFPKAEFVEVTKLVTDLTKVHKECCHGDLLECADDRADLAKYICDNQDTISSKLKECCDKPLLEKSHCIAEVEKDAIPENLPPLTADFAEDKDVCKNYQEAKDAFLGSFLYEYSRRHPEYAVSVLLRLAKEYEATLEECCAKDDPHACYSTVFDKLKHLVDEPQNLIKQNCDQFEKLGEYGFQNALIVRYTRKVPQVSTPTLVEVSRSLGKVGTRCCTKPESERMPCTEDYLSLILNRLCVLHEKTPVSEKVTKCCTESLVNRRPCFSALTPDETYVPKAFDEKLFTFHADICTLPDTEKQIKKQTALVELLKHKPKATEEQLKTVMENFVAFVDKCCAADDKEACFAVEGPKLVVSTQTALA
Test [2] can be described thus: probe aXIP binding to arrayed compounds – biochemical, NeuroSMM set, 635/667 nm fluorescence, primary screen (AID 1119).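 Also: probe is the protein aXip251-270 applied at 1 µg/mL to compound-printed slides; binding of probe to printed compounds measured as 667 nm fluorescence plus signal to noise.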 The note with it: small-molecule microarray, higher = more signal, called active from +8 up or from −8 down.
A short description of test [3]: probe aNOTCH3 binding on compound microarray – biochemical, small-molecule microarray, 635/667 nm fluorescence, primary screen (AID 1120).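 Also: probe is a biotin-tagged antibody raised against NOTCH3 rather than NOTCH3 protein; score merges spot fluorescence near 667 nm with spot signal to noise.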 Conditions: higher = more signal.
Test [4] is described as follows: probe aNOTCH2 binding on compound microarray – biochemical, small-molecule microarray, 635/667 nm fluorescence, primary screen (AID 1121).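 Also: score merges feature fluorescence read at 667 nm with its signal to noise.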 Conditions: higher = more signal.
The target of test [5] is Carbonic anhydrase 2 (Homo sapiens) (UniProt P00918). Nature of the test: compounds binding carbonic anhydrase 2 – biochemical, small-molecule microarray, Alexa647-labelled CAII, profiling panel (AID 1122). Conditions: CAII-A647 binding fluorescence, higher = more signal.
Test [6] in a line: COS7 lysate on small-molecule microarray, probe aHis, 635 nm (AID 1123).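 Also: z-score combines 667nm fluorescence intensity with signal-to-noise per printed compound spot.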 The note with it: COS7 cell lysate, fluorescence, higher = more signal.
The nature of test [7]: probe aLAP1 signal on lysate-treated microarray – cell lysate, small-molecule microarray, COS7 lysate, primary screen (AID 1124).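 Also: lysate comes from COS7 cells expressing LAP1 and is applied at 0.3 µg/mL; score merges spot fluorescence near 667 nm with signal-to-noise over triplicate slides.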 The note with it: probe aLAP1, fluorescence, higher = more signal.
In test [8] the test system is Sam68 (KHDRBS1). As to the kind of experiment: compounds binding KHDRBS1 protein – biochemical, small-molecule microarray, 635 nm fluorescence, primary screen (AID 1125).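 Also: score merges 667 nm channel intensity with signal to noise over triplicate slides.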 Conditions: higher = more signal.
Test [9] concerns Chordin-like protein 2 (CHRDL2). Nature of the test: compounds binding chordin-like 2 – biochemical, small-molecule microarray, 635 nm fluorescence, primary screen (AID 1126).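 Also: printed compound slides probed with Chrdl2 protein at 4 µg/mL for 1 h at 4 C; score merges 667 nm emission intensity with signal to noise over three replicate slides.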 Conditions: fluorescence 635 nm, higher = more signal.
The target of test [10] is Concanavalin-A (Canavalia ensiformis) (UniProt P02866). As to the kind of experiment: compounds binding concanavalin A lectin – biochemical, small-molecule microarray, Alexa647 label, 635 nm, artefact control for SMM control protein annotation, primary screen (AID 1127).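 Also: z combines 667 nm emission intensity with signal-to-noise across three replicate slides.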 Conditions: ConA-A647 binding fluorescence, higher = more signal.
Sequence of Concanavalin-A (Canavalia ensiformis) (P02866 whole entry, looked up): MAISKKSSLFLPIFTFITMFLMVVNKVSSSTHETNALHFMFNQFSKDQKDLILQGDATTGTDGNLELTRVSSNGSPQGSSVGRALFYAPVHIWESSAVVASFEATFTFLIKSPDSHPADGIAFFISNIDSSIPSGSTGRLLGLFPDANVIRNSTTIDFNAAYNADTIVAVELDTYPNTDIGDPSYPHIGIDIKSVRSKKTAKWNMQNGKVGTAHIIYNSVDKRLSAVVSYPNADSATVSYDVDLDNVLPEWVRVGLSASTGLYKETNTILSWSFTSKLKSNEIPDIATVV
The nature of test [11]: compounds binding Alexa647 anti-His antibody – biochemical, small-molecule microarray, 635 nm fluorescence, artefact control for SMM control protein annotation, primary screen (AID 1128).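 Also: score merges feature fluorescence with signal-to-noise for each printed compound spot.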 Conditions: higher = more signal.
The test system of test [12] is Human papillomavirus type 1a E7 protein (residues 1-88). Nature of the test: HPV1a E7 small-molecule binders, primary screen, biochemical, small-molecule microarray, residues 1-88, 635 nm (AID 1129). Conditions: small-molecule microarray binding, fluorescence 635 nm; higher = more signal.
Test [13] deals with Focal adhesion kinase 1 (Homo sapiens) (UniProt Q05397). Nature of the test: PTK2 protein binding on printed compound slides – biochemical, small-molecule microarray, 635/667 nm fluorescence, BSA, DTT, primary screen (AID 1130).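 Also: composite of spot emission at 667 nm and signal to noise over triplicate slides.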 Conditions: 635 nm fluorescence, higher = more signal.
Sequence of Focal adhesion kinase 1 (Homo sapiens) (Q05397 whole entry, looked up): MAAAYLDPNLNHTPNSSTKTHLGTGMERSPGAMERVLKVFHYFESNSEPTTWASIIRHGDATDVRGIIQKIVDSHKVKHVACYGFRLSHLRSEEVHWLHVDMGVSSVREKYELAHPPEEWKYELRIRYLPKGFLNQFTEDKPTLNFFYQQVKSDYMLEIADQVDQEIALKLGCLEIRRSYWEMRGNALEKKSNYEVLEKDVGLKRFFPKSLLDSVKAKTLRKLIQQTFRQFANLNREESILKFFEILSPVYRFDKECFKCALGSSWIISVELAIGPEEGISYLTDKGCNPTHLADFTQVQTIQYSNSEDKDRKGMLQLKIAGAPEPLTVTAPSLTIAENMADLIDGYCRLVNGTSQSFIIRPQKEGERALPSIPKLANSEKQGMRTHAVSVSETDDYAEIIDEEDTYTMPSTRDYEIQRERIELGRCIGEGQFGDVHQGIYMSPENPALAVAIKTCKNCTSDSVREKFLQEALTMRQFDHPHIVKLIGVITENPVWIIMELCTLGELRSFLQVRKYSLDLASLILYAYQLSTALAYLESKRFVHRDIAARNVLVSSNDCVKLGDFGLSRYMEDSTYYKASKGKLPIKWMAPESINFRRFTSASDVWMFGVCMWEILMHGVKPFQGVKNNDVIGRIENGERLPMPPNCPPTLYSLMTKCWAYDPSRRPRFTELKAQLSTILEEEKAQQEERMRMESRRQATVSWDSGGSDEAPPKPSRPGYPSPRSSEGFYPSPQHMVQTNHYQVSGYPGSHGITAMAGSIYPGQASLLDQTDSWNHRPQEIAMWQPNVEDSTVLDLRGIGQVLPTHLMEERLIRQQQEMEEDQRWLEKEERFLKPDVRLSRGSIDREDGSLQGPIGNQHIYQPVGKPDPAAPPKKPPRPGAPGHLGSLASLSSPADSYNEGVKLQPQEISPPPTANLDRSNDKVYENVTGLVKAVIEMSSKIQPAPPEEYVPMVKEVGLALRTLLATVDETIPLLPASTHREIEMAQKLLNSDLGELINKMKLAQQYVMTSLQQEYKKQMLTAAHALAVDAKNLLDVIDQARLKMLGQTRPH
Test [14] concerns Fibrinogen (Alexa647-labelled). Nature of the test: Alexa647-fibrinogen binding to printed small molecules – biochemical, small-molecule microarray, 635/667 nm fluorescence, artefact control for SMM control-protein annotation, profiling panel (AID 1131).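 Also: z-score merges 667 nm fluorescence with per-spot signal-to-noise over triplicate slides.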 The note with it: fibrinogen-A647 binding fluorescence, higher = more signal.
In test [15] the target is Follistatin (Homo sapiens) (UniProt P19883). As to the kind of experiment: FST protein binding to printed compounds – biochemical, small-molecule microarray, 635/667 nm fluorescence, primary screen (AID 1132). The note with it: 635 nm fluorescence, higher = more signal.
Sequence of Follistatin (Homo sapiens) (P19883 whole entry, looked up): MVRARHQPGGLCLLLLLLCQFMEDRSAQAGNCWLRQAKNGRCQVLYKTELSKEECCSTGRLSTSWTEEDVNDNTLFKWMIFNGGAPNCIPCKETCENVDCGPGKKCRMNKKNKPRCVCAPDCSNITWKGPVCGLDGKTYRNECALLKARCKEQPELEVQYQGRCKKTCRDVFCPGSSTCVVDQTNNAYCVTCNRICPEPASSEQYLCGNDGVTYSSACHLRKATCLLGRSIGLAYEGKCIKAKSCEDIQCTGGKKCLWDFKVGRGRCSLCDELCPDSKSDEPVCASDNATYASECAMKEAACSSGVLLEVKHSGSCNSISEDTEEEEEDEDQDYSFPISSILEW
Test [16] concerns the target Fibroblast growth factor 2 (Homo sapiens) (UniProt P09038). Nature of the test: basic fibroblast growth factor binding to printed compounds – biochemical, small-molecule microarray, 635/667 nm fluorescence, primary screen (AID 1133). Conditions: FGF2, fluorescence 635/667, higher = more signal.
A short description of test [17]: JC-1 mitochondrial potential readout, lung cancer cells – cell-based, A549, JC-1 fluorescence, basal, 24 h, 100 nL, profiling panel (AID 1138).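 Also: A549 lung adenocarcinoma cells under basal conditions with no added stimulus; test concentration not given here.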 Conditions: higher = more signal.
Test [18] has as its system Lefty1. Nature of the test: Lefty1 protein binding to printed compounds – biochemical, small-molecule microarray, 635/667 nm fluorescence, primary screen (AID 1139). Conditions: fluorescence 635/667, higher = more signal.
The test system of test [19] is wheat germ agglutinin (Triticum aestivum), Alexa647-labelled. As to the kind of experiment: Alexa647-WGA lectin binding to printed small molecules – biochemical, small-molecule microarray, 635/667 nm fluorescence, artefact control for SMM control-protein annotation, profiling panel (AID 1140).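 Also: score merges 667 nm feature emission with signal to noise over triplicate slides.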 Conditions: WGA-A647 binding, 635 nm fluorescence, higher = more signal.
In test [20] the target is Luciferin 4-monooxygenase (Photinus pyralis) (UniProt P08659). As to the kind of experiment: inhibition of purified Photinus pyralis luciferase – biochemical, luminescence, purified enzyme, 2006 set, primary screen (AID 1141).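 Also: cell-free assay with purified firefly luciferase at 100 ng per well in PBS; test concentration not given here.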 The note with it: purified firefly luciferase, SteadyGlo luminescence, 30 min; higher = more signal, called active from +8 up or from −8 down.
Sequence of Luciferin 4-monooxygenase (Photinus pyralis) (P08659 whole entry, looked up): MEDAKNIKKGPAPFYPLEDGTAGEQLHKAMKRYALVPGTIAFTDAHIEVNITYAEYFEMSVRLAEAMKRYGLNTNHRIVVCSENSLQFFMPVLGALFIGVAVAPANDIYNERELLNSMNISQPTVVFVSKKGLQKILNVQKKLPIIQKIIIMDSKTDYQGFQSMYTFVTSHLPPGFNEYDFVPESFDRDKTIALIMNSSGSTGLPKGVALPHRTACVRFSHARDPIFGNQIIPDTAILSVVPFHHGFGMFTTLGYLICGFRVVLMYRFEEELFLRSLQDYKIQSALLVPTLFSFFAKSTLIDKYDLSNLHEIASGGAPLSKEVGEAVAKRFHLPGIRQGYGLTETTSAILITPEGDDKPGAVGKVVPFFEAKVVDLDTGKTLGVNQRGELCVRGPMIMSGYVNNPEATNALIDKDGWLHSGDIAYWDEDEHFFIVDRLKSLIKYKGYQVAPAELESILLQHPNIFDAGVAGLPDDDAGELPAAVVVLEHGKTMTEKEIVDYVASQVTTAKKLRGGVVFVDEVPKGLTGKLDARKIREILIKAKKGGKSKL

Sequence of Fibroblast growth factor 2 (Homo sapiens) (P09038 whole entry, looked up): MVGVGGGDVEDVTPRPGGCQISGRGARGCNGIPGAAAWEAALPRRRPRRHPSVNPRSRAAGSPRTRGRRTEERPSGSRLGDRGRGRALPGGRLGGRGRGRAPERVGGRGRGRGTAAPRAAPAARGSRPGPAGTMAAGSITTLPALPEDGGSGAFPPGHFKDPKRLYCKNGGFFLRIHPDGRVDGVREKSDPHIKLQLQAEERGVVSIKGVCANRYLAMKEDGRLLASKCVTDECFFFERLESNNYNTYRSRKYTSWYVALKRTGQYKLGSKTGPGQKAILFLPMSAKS

Take `COC(=O)[C@@]1(Cc2ccc(F)cc2)[C@H]2c3cc(C(=O)N4CCCC4)n(Cc4ccc(C(F)(F)F)nc4)c3C[C@H]2CN1C(=O)c1ccccc1`: the composite z-score in [1] is 1.05; in [3], 0.522; in [4], -0.0013; in [5], 0.579; in [6] it was 3.01; in [7], 0.4. Further, the composite z-score is 1.23 in test [8]; -1.41 in test [9]; 0.962 in test [10]; 1.2 in [11]; 1.19 in [12]; 1.16 in test [13]. The composite z-score in test [14] is 1.01; in test [15], 1.38; in test [16], -0.71; in test [18] it was -0.13; in test [19], 1.06. In test [2], the composite Z-score was 0.136 (inactive). Besides, the z-score in test [17] was 1.3; in [20], 3.14 (inactive).
With `CN1C(=O)C2C=CC(C(O)c3ccc([N+](=O)[O-])cc3)N(Nc3ccccc3)C2C1=O` (stereo not given), the composite z-score in [1] was 1.06; in test [3] it was 0.315; in test [4], -0.0305; in test [5] it was 0.652; in [6], 1.94; in test [7], 0.701. In addition, the composite z-score in test [8] came out at 1.31; in test [9], 0.196; in [10] it was 1.15; in [11], 0.358; in [12] it was 1.23; in test [13] it was 0.36. Further, the composite z-score came out at 0.999 in [14]; 1.26 in [15]; 0.531 in test [16]; 0.0022 in [18]; 1.04 in test [19]. Besides, the composite Z-score in test [2] is -1.05 (inactive). In addition, the z-score in test [17] is -0.387; in [20], -0.53 (inactive).
`CC(C)[Si](C#Cc1ccccc1)(O[C@H](c1ccccc1)c1cn(Cc2ccccc2)nn1)C(C)C`: the composite z-score was 0.939 in test [1]; -0.127 in [3]; -0.189 in [4]; 0.57 in test [5]; 0.467 in test [6]; 0.471 in test [7]. The composite z-score was determined as 0.879 in test [8]; 0.664 in [9]; 1.17 in [10]; 0.409 in test [11]; 1.11 in test [12]; 0.188 in [13]. In addition, the composite z-score is 0.588 in test [14]; 1.11 in test [15]; 1.3 in test [16]; -0.0104 in test [18]; 0.139 in test [19]. In [2], the composite Z-score was 0.708 (inactive). The figures for the z-score in test [17] and in test [20] were -0.485 and -1.3 (inactive), respectively.
`COC(=O)[C@H]1N=C(c2ccc(OCCCO)cc2)O[C@H]1c1ccccc1N=[N+]=[N-]`: the composite z-score in [1] is 0.177; in test [3], 0.156; in test [4], 0.273; in [5] it was 0.574; in [6] it was 2.51; in test [7], 0.285. Further, the composite z-score was determined as 0.342 in test [8]; 0.158 in test [9]; 0.656 in [10]; 0.608 in [11]; 1.16 in test [12]; 2.19 in test [13]. The composite z-score is 0.936 in [14]; 0.562 in test [15]; -0.0231 in [16]; -0.401 in [18]; 0.733 in test [19]. Also, the composite Z-score in test [2] is 0.408 (inactive). Besides, the z-score was -0.512 in [17] and -19.2 (active) in test [20].
Regarding `CN(C)CCCCCCNC(=O)[C@@H]1C[C@@H]2C(=O)N[C@@H](CCCC[N+](C)(C)C)C(=O)N2[C@@H]1c1cccc(OCCO)c1`, the composite z-score in [1] is 0.792; in [3], -0.155; in test [4], -0.0495; in test [5], 0.321; in test [6] it was 0.617; in [7], 0.98. For the same compound, the composite z-score in [8] is -0.311; in test [9] it was -0.0783; in [10], 0.566; in [11], 2.34; in [12], 0.13; in test [13], -0.159. Moreover, the composite z-score in test [14] is 0.104; in test [15], 0.704; in test [16] it was 0.645; in test [18], -0.601; in [19], 0.853. Besides, in [2], the composite Z-score was 1.88 (inactive). The z-score was 0.417 in [17] and -2.44 (inactive) in test [20].
